Test results taken from PubChem BioAssay AID1259421 (Broad Institute, 2018).
Values joined by “and” are separate entries in the source; they are usually repeats but may differ in a detail not shown here. Identical values can stand only once. Out of some 6,400 compounds screened, about 610 (9.5%) were called active. Rule as the data show it: active = activity change below about -70%; inconclusive = no clear call, values can overlap the other calls; inactive = above that. What follows is part of a selection rich in actives, with near analogues and random picks from the rest. A structure can be active in one record and inactive in another.

Experiment: Toxoplasma gondii ME49Luc growth in HeLa cells, luciferase, no IFN-y, primary screen (AID 1259421)
Settings: T. gondii ME49Luc in HeLa, 72 h, stronger effect = lower value, concentration not given here

SMILES	activity change, negative = inhibition
COc1cc([C@@H]2c3cc4c(cc3[C@H](OC(C)=O)[C@H]3COC(=O)[C@H]23)OCO4)cc(OC)c1OC	-81.6% (active)
CC(C)c1ccc2c(c1O)CC[C@H]1C3=C(CC[C@]21C)C(=O)OC3	0.532% (inactive)
N#CC(C#N)=Cc1ccc([N+](=O)[O-])c(O)c1	-6.99% (inactive)
C=C[C@H]1CN2CC[C@H]1C[C@@H]2[C@H](O)c1ccnc2ccccc12	-7.58% (inactive)
C=C1CC2C(CC[C@]3(C)C(=O)CCC23)[C@@]2(C)C=CC(=O)C=C12 (some centres not stated)	11.4% (inactive)
CCCCCOc1c(OC)ccc2cc(C(=O)NCc3ccc4c(c3)OCO4)c(=O)[nH]c12	23.5% (inactive) and -61.7% (inactive)
C=C(C)[C@@H]1[C@H]2OC(=O)[C@H]1[C@]1(O)C[C@H]3O[C@]34C(=O)O[C@H]2[C@]14C	2.63% (inactive)
CN1C2C[C@H](OC(=O)[C@H](CO)c3ccccc3)C[C@H]1[C@@H](O)C2	4.91% (inactive)
NC(=O)CS(=O)C(c1ccccc1)c1ccccc1 (configuration not stated)	-1.56% (inactive)
C/C(=C/C=C/[C@@H](C)C(=O)O)[C@H]1CN[C@H](C(=O)O)[C@H]1CC(=O)O	4.56% (inactive)
Cc1nccc2c1[nH]c1ccccc12	1.21% (inactive)
O=C1Nc2ccccc2C2(CCN(CCc3ccc(C(F)(F)F)cc3)CC2)O1	16.5% (inactive) and 18.9% (inactive)
CC(C)CCCC1(C)C=Cc2c(O)c3c(c(CCC(C)C)c2O1)OC12C(CC4CC1C(C)(C)OC2(CCC(C)C(=O)O)C4O)C3=O (configuration not stated)	-3.34% (inactive)
CC(C)[C@@H](CN1CC[C@@](C)(c2cccc(O)c2)[C@@H](C)C1)NC(=O)[C@H]1Cc2ccc(O)cc2CN1	7.74% (inactive)
C[C@]12CC/C(=N\OCCN)C[C@@H]1C(=O)C[C@@H]1[C@@H]2CC[C@]2(C)C(=O)CC[C@@H]12	14.1% (inactive)
C#C[C@]1(O)C=C[C@H]2[C@@H]3CCC4=CC(=O)CC[C@@H]4[C@H]3CC[C@@]21CC	-40.4% (inactive)
O=C1CCC[C@@H]2[C@@H]3CCCN4CCC[C@H](CN12)[C@@H]34	15.2% (inactive)
CCCC(C)(COC(N)=O)COC(N)=O	8.01% (inactive)
COC1C(O)CC(OC2C(O)CC(OC3C(O)CC(OC4CCC5(C)C(CCC6[C@@H]5CC(O)C5(C)C(C7=CC(=O)OC7)CCC65O)C4)OC3C)OC2C)OC1C (some centres not stated)	-82.4% (active)
c1ccc2c(c1)sc1ccccc12	-5.87% (inactive)
CO[C@H]1[C@H](O)[C@@H](O[C@H]2CC[C@]3(C=O)C4CC[C@]5(C)[C@@H](C6=CC(=O)OC6)CC[C@]5(O)C4CC[C@@H]3C2)O[C@@H](C)[C@@H]1O (some centres not stated)	-88% (active)
C[C@H]1CN(Cc2ccc(CC(=O)N3CCC(Nc4cccc(F)c4)CC3)cc2)CCN1	4.86% (inactive)
C[N@@+]1(CC2CC2)CC[C@]23c4c5ccc(O)c4O[C@H]2C(=O)CC[C@]3(O)[C@H]1C5	-5.91% (inactive)
CC12CCC3C(CCC4C(=O)C(=O)CCC43C)C1CCC2=O (configuration not stated)	21.2% (inactive)

SMILES	activity change, negative = inhibition
CC(C)(C)CC(C)(C)c1ccc(O)cc1	5.73% (inactive)
CC(=O)N(C)c1cccc(-c2ccnc3c(C(=O)c4cccs4)cnn23)c1	42.5% (inactive)
CC(C)=CC1C(C(=O)OCc2coc(Cc3ccccc3)c2)C1(C)C (configuration not stated)	19.4% (inactive)
C/C(=C\C(N)C(=O)O)CP(=O)(O)O (configuration not stated)	-4.78% (inactive)
CC1=C[C@H]2[C@]3(O)[C@H](C)[C@@H](O)[C@@]4(O)[C@H]([C@@H]3C=C(CO)C[C@]2(O)C1=O)C4(C)C	-3.08% (inactive)
CCCCCCC(=O)O[C@H]1CC[C@H]2[C@@H]3CCC4=CC(=O)CC[C@]4(C)[C@H]3CC[C@]12C	-77% (active)
C[C@@H]1CN(C2CCC(C#N)(c3ccc(F)cc3)CC2)CC[C@]1(C(=O)O)c1ccccc1 (some centres not stated)	-7.9% (inactive)
CC(C)[C@]12O[C@H]1[C@@H]1O[C@]13[C@]1(O[C@H]1C[C@H]1C4=C(CC[C@@]13C)C(=O)OC4)[C@@H]2O	-86.5% (active)
O=C1Nc2ccc(Cl)cc2C(c2ccccc2)=NC1O (configuration not stated)	20.6% (inactive)
CC1=CC[C@@H]2[C@@H](C1)c1c(O)cc(CC#CCCCNS(C)(=O)=O)cc1OC2(C)C	17.8% (inactive)
CC(C)(C)c1o[nH]c(=O)c1CC(N)C(=O)O (configuration not stated)	-79.9% (active) and 9.91% (inactive)
O=C1c2ccccc2C(=O)c2ccccc21	-6.04% (inactive)
O=C1Nc2ccc(Cl)cc2C(c2ccccc2Cl)=NC1O (configuration not stated)	5.64% (inactive)
CCOC(=O)c1ncc2[nH]c3ccc(OCc4ccccc4)cc3c2c1COC	-0.724% (inactive) and 16.8% (inactive)
FC(F)(F)c1cccc(C2=CCN(CCc3ccc4ccccc4c3)CC2)c1	10.1% (inactive) and 11.9% (inactive)
CC1(C)C(=O)C=C[C@@]2(C)C1C[C@@H](O)[C@]1(C)C2CC[C@@]2(C)[C@H](c3ccoc3)OC(=O)[C@H]3O[C@]321 (some centres not stated)	13.2% (inactive)
O=C1CCCC2C3CC(CN12)[C@@H]1CCCCN1C3 (some centres not stated)	14.8% (inactive) and -1% (inactive)
CC(=O)[C@H]1CC[C@H]2[C@@H]3CC[C@H]4C[C@H](O)CC[C@]4(C)[C@H]3C(=O)C[C@]12C	12.1% (inactive)
Cc1[nH]cnc1CCN	7.41% (inactive)
CC[C@@H]1[C@@H](C)O[C@@](O)([C@@H](C)[C@H](O)[C@H](C)[C@H]2OC(=O)/C=C/C=C/[C@H](C)[C@H]([C@@H](C)[C@@H](O)[C@H](C)[C@@]3(O)C[C@@H](O[C@H]4C[C@H](O)[C@H](O)[C@H](C)O4)[C@H](CC)[C@@H](C)O3)OC(=O)/C=C/C=C/[C@H]2C)C[C@H]1O[C@H]1C[C@H](O)[C@H](O)[C@H](C)O1	-83.6% (active)
C[CH2][Hg][S]c1ccccc1C(=O)O	-88.9% (active) and -92.1% (active)
C[C@]12CC[C@H](OC3OC(O)C(O)C(O)C3O)C=C1CCC1C2CC[C@]2(C)[C@@H](c3ccc(=O)oc3)CC[C@]12O (some centres not stated)	-83.9% (active)
CNc1ccccc1C(=O)O	-1.44% (inactive)
Cc1cccc(Cc2cnc[nH]2)c1C	32.1% (inactive)

SMILES	activity change, negative = inhibition
c1ccc(CCCN2CCN(CCOC(c3ccccc3)c3ccccc3)CC2)cc1	-51.1% (inactive) and -1.58% (inactive)
CC(=O)OC1CC[C@@]2(C)C(CCC3C2CC[C@]2(C)C(C4=CC(=O)OC4)C(OC(C)=O)CC32O)C1 (some centres not stated)	-91.6% (active)
C[C@@H]1O[C@@H](O[C@H]2C[C@@H](O)[C@]3(CO)C4C(CC[C@]3(O)C2)[C@@]2(O)CC[C@H](C3=CC(=O)OC3)[C@@]2(C)C[C@H]4O)[C@H](O)[C@H](O)[C@H]1O (some centres not stated)	-88.6% (active)
O=C1NC(=O)c2c1c1c3ccccc3[nH]c1c1[nH]c3ccccc3c21	-28.7% (inactive) and -11.9% (inactive)
COC(=O)C=CC(=O)NC1CCC2(O)C3Cc4ccc(O)c5c4C2(CCN3CC2CC2)C1O5 (configuration not stated)	12.8% (inactive)
C[C@H](NC(=O)[C@@H](N)Cc1ccc(O)cc1)C(=O)NCC(=O)N(C)[C@@H](Cc1ccccc1)C(=O)N[C@H](CO)CCS(C)=O (some centres not stated)	12.9% (inactive)
O=C1CCC2(O)C3Cc4ccc(O)c5c4C2(CCN3CC2CC2)C1O5 (configuration not stated)	10.3% (inactive)
N#Cc1ccccc1-c1cc(-c2ccccn2)cn(-c2ccccc2)c1=O	3.7% (inactive)
CN1C(=O)N(C)C2C1N(C)C(=O)N2C (configuration not stated)	5.58% (inactive)
CC(=O)O[C@H]1C[C@H](O[C@H]2[C@@H](O)C[C@H](O[C@H]3[C@@H](O)C[C@H](O[C@H]4CC[C@@]5(C)C(CCC6C5C[C@@H](O)[C@]5(C)[C@@H](C7=CC(=O)OC7)CC[C@]65O)C4)O[C@@H]3C)O[C@@H]2C)O[C@H](C)[C@H]1O[C@@H]1O[C@H](CO)[C@@H](O)[C@H](O)[C@H]1O (some centres not stated)	-75.3% (active) and -89.3% (active)
C[C@@]1(CO)[C@H](O)CC[C@@]2(C)[C@H]1CC[C@H]1C[C@@H]3C[C@@]12CC[C@]3(O)CO	-87.7% (active)
CC(=O)O[C@H]1C[C@@H](OC(C)=O)C(C)(C)C2C[C@@H](OC(C)=O)[C@]3(C)C(CC[C@@]4(C)[C@H](c5ccoc5)C(=O)[C@H]5O[C@]543)[C@]21C (some centres not stated)	11.1% (inactive)
CNCC/C=C/c1cccnc1	9.5% (inactive)
CC1(C)C2CC(=O)[C@]3(C)C(CC[C@@]4(C)[C@H](c5ccoc5)OC(=O)C5OC543)[C@@]2(C)[C@@H](O)C[C@H]1O (some centres not stated)	1.93% (inactive)
Cc1nnc2n1-c1ccc(Cl)cc1C(c1ccccc1Cl)=NC2	18.7% (inactive)
Cc1ccc2c(c1)Cc1c(C(=O)NC3CCCCC3)nn(-c3ccc(Cl)cc3Cl)c1-2	-23.4% (inactive) and -2.64% (inactive)
CCCN1CCCC2Cc3[nH]ncc3CC21 (configuration not stated)	1.31% (inactive)
C[C@]12C[C@H]3S[C@H]3C[C@@H]1CC[C@@H]1[C@@H]2CC[C@]2(C)[C@@H](O)CC[C@@H]12	-16.5% (inactive)
C[C@]12CC[C@H](O)C[C@H]1CC[C@@H]1[C@@H]2CC[C@]2(C)[C@@H](C3=CC(=O)OC3)CC[C@]12O	-86.6% (active)
Clc1cccc(SC2CCNCC2)n1	18.6% (inactive)
CCCC(C)C1(CC)C(=O)NC(=O)NC1=O (configuration not stated)	19.8% (inactive)
c1cncc(C2CCCN2)c1 (configuration not stated)	2.36% (inactive)
CCN[C@@H](C)Cc1cccc(C(F)(F)F)c1	3.99% (inactive)
C[C@]12CCC(=O)C=C1CCC1C2CC[C@@]2(C)C1CC[C@H]2O (some centres not stated)	2.85% (inactive)
